TrxR1 inh – blocks rat thioredoxin reductase 1; O89049; recombinant rTrxR1, NADPH fluorescence consumption, selenite substrate; Potency, µM (highest dose often 114 µM), for the others: at the top dose activity change, negative = inhibition, hits mostly inhibitors; 1% of 390,000 active; AID 588453; also: nearly all actives have a fitted effect of over 65% in size
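Rat TrxR1 (90 nM in the dispensed reagent) was pre-reduced with 400 uM NADPH for 5 min at room temperature, then incubated with compound for 15 min. After 400 uM selenite was added, NADPH fluorescence (Ex 340/Em 450 nm) was followed for 8 min.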
Sfp PPTase inh – inhibitors of Bacillus subtilis Sfp phosphopantetheinyl transferase | Q9F4F7 | Biochemical Sfp PPTase activity, qHTS | Potency, µM, inactives show largest response in the series, negative = inhibition, usual class: inhibitors | 3.5% of 310,000 active;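 also: the enzyme is Sfp with the accession as filed and its product quenches rhodamine fluorescence; 0% = enzyme reaction without inhibitor and -100% = no enzyme wells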
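With Hepes-Na pH 7.6 buffer containing 10 mM MgCl2, Sfp (15 nM) modified BHQ-2-YbbR (12.5 uM) using rhodamine-CoA (5 uM). Two reads 30 minutes apart at 525/598 nm yielded each well's rate.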
VDR inhibitor – blocks the human vitamin D receptor | VDR-SRC2-3 peptide fluorescence polarization, 2 h | Potency, µM, for the others: max response, negative = inhibition, usual class: inhibitors | 0.93% of 400,000 active
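Two reagent solutions held at 4 deg C in the dark were dispensed, compounds pinned at 23 nl, and the mixture incubated 2 h at room temperature. Read-out: fluorescence polarization of VDR–SRC2-3 peptide binding.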
GLS inh – inhibitors of human glutaminase (GLS); GLS enzymatic activity, qHTS titration; Potency, µM (series often up to 45.5 µM), for inactives: top-dose activity change, negative = inhibition, most hits filed as inhibitors; 0.21% of 410,000 active
Target sequence (O94925 whole entry, looked up): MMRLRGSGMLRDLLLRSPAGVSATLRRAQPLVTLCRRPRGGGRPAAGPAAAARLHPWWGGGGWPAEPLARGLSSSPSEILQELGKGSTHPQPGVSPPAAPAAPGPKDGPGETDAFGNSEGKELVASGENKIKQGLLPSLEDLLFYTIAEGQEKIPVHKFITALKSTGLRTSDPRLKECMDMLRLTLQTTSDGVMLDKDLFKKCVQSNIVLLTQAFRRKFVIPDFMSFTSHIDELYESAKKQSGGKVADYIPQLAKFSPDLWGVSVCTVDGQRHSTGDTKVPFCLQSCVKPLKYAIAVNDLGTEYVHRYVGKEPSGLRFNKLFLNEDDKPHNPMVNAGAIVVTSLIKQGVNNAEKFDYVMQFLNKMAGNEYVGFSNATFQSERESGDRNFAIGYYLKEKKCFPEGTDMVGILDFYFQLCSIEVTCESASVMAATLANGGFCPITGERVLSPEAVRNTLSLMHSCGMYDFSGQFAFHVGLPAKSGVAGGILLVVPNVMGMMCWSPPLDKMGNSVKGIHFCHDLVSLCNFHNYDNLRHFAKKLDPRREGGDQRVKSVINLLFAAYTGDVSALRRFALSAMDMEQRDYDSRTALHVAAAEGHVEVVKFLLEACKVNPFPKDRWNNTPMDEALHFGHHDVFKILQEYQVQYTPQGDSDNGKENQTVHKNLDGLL
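Glutamate formation by hKGA was monitored fluorometrically using coupled glutamate oxidase, HRP and Amplex Red. Substrate was added as 1 mM L-glutamine solution; incubation was 30 min at RT after an initial read.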
TrxR1 substrate – substrates of rat thioredoxin reductase 1; O89049; purified TrxR1 substrate turnover, NADPH consumption readout; Potency, µM (highest dose often 114 µM), for inactives: top-dose activity change, negative = substrate turnover; 0.01% of 390,000 active; also: nearly all actives have a fitted effect of over 50% in size
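Rat TrxR1, dispensed at 90 nM, was prereduced with 400 uM NADPH (final) for 5 min at ~22 deg C, then incubated with compound 15 min before 400 uM selenite. A first-read NADPH fluorescence drop versus no-compound background flagged substrates.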
GCN5L2 inh – blocks human GCN5L2 histone acetyltransferase; Q92830; GCN5L2 HAT assay, ThioGlo1 CoA-SH fluorescence; Potency, µM (series often up to 58.9 µM), inactives show at the top dose activity change, negative = inhibition, hits mostly inhibitors; 0.21% of 390,000 active
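Enzyme at 20nM final was mixed with library compounds for 15 min at room temperature. Peptide H3(1-25) at 75uM, acetyl-CoA at 70uM and ThioGlo1 at 50uM were then added. Plates were read immediately and after 20 min (Ex340nm/Em540nm).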
The depositor's hits bear a star; ? = inconclusive; . = not tested or not shown; [ ] = dose if it differs, or a comment. Sampled rows, rich in hits. Any-hit rate of the full collection: about 3.8%. Calls follow the shape of the dose curve; as a rule, active = well fitted curve in the direction sought with a large enough effect; inconclusive = small, poorly fitted or top-dose-only effect, or another doubt; inactive = no such curve, though single readings can be large; an effect the other way counts as inactive or inconclusive. Unless noted, % is scaled to controls: 0 for no effect and ±100 for the full control effect; potency is read from the fitted curve at half-maximal effect.

SMILES	TrxR1 inh	Sfp PPTase inh	VDR inhibitor	GLS inh	TrxR1 substrate	GCN5L2 inh
COC(=O)c1ccc2c(=O)n(CCCCCC(=O)NCCc3ccccc3)c(=O)[nH]c2c1	-9%[57.1 µM]	.	9%	11µM*	-4%[57.1 µM]	0%
Clc1cccc(Cl)c1C1Nc2cccc3cccc(c23)N1	-4%	?	13%	18%	-7%	-10%
CC(=O)c1c(C)[nH]c(C2=NNC(=NC(C)(C)C)SC2)c1C	6%[57.1 µM]	22µM*	?	-3%	1%[57.1 µM]	-13%
O=C(NCCCN1CCOCC1)c1ccc(Cl)s1	21%	6%	41%	4%	5%	-3%
COc1cc(-c2nc3ccccn3c2/N=C/c2cccc(OC)c2O)ccc1O	42%[57.1 µM]	-11%	8%	-17%	3%[57.1 µM]	-20%
CCCCS/C(=C(/C#N)C(N)=O)c1cc2c([nH]1)CCCC2	45µM*	?	-11%	1%	-13%	-12%
Cc1ccc(N/N=C(\C#N)C(N)=S)c(C)c1	-29%	?	50µM*	?	-7%	?
NC(=O)N1OCC2COc3ccc4ccccc4c3C21 (configuration not stated)	-8%	5%	15%	5%	-12%	0%
COC(=O)Cn1c(=NC(=O)CCS(=O)(=O)c2ccccc2)sc2c(OC)ccc(OC)c21	28µM*	2%	-2%	-2%	-2%	-18%
O=C(CN1CCN(c2ccccc2O)CC1)NC(=O)NC1CCCC1	17%[57.1 µM]	-6%	-2%	2.8µM*	1%[57.1 µM]	-7%
Cc1ccc(S(=O)(=O)/N=C2\C=C(NS(=O)(=O)c3ccccc3)C(=O)c3ccccc32)cc1	?	.	?	-5%	-15%	.
Oc1c(CN2CCOCC2)cc2c(c1-c1c(O)c(CN3CCOCC3)cc3c1CCCC3)CCCC2	.	4%	0%	.	.	.
Cc1ccc(C(C)C)c(OCC(=O)Nc2ccc(Cl)cn2)c1	-7%	-1%	7%	-8%	-5%	1%
O=C1CC(Nc2ccc(N3CCOCC3)cc2)C(=O)N1c1ccccc1 (configuration not stated)	?	?	-9%	34%	13%	0%
COc1cccc2sc(N(CCCN(C)C)C(=O)c3ccc(S(=O)(=O)N4CCCc5ccccc54)cc3)nc12	8%	?	5%	7%	0%	-2%
COC(=O)/C=c1/s/c(=C(\C#N)C(=O)NCc2ccco2)n(-c2ccc(C)cc2)c1=O	6%[57.1 µM]	56µM*	119%	2%	-9%[57.1 µM]	-3%
Cc1ccc(Nc2nc(NCc3ccco3)c3ccccc3n2)cc1	11%[57.1 µM]	10µM*	0%	2%	17%[57.1 µM]	-10%
CC(=O)Oc1cccc2c1C(=O)c1c(OC(C)=O)cc(C(=O)O)cc1C2=O	-14%	0%	?	16%	-10%	-1%
Cc1ccc(C2C=C(c3ccc(Cl)cc3)Nc3nc(NC(=O)c4ccco4)nn32)cc1 (configuration not stated)	40µM*	.	-28%	4%	9%	1%
O=C1C=CC(=O)N1c1ccccn1	?	.	-1%	-22%	21%	.
COc1ccccc1N1CCN(CC(=O)N2CCCC2)CC1	23%[57.1 µM]	50µM*	-7%	5%	8%[57.1 µM]	-2%
CCc1ccc(NC(=O)C(C)Sc2nc(-c3ccco3)c(C#N)c(=O)[nH]2)cc1 (configuration not stated)	18µM*	-11%	?	20µM*	5%	-12%
Cc1ccc(S(=O)(=O)NNC(=S)NCCc2ccccc2)cc1	?	22%	-16%	16%	4%	4%
CN1CCc2nc(SCC(=O)Nc3ccc(OC(F)(F)F)cc3)c(C#N)c(-c3cccs3)c2C1	10µM*	50µM*	?	-17%	3%	-15%
Cc1ccc(S(=O)(=O)c2nc(S(C)(=O)=O)sc2N2CCOCC2)cc1	4%	8%	-10%	4%	-2%	-7%
O=C(OC1CCCCC1)c1ccc2c(c1)C1C=CCC1C(C(=O)O)N2 (configuration not stated)	.	-18%	.	.	.	20µM*
COc1ccc(/C=C2\CCCc3c2nc2ccccc2c3C(=O)O)cc1OC	.	35µM*	.	.	.	-25%
